# Measured values from ChEMBL document CHEMBL4513216, “Probing the Open Global Health Chemical Diversity Library for Multistage-Active Starting Points for Next-Generation Antimalarials” (ACS Infect Dis, 2020).
# Screen size: about 69,000 compounds; about 8,600 (12%) showed an effect of 50% or more. The sample as a whole holds a higher share of strong results than the screen did.
# Tested on: Plasmodium berghei
# Test: Screen against P. berghei liver stage (PbLuc), transformed with Luciferase, at 10uM
# Format: functional, HepG2
# Details: tested at 10 uM
row,Compound,INHIBITION
1,CC(=O)NCC1CCCN(Cc2nc(Cc3ccccc3F)no2)C1 (stereo not given),20.4%
2,CN1CCN(C(=O)c2[nH]nnc2Nc2ccccc2F)CC1,5.18%
3,CC(C)C(=O)N1CCCC2(CC(C(=O)NCc3cccnc3)=NO2)C1 (stereo not given),8.67%
4,Cc1cccc(-c2cc(-c3c(C)nn(CCO)c3C)c(C#N)c(N)n2)c1,-13.2%
5,Cc1cnn(CCNCc2ccccc2F)c1,-14.6%
6,C[C@H]1CN(CC2CCOCC2)C[C@@]12CCN(Cc1cccnc1)C2=O,3.81%
7,COC(=O)C(C)(C)NC(=O)c1cc(COc2ccccc2OC)[nH]n1,-3%
8,CCc1noc(C(C)N2CCN(C(=O)CN3CCOCC3)CC2)n1 (stereo not given),-25.8%
9,CC(C)NC(=O)[C@H]1C[C@@H]2[C@@H](C1)OCCN2Cc1cnn(C)c1,-4.56%
10,O=C1OCCN1CC(=O)N1C[C@@H]2CC[C@H]1CN(C(=O)c1cccnc1)C2,29.6%
11,Cc1cccc(-c2nc(N)nc3c2CN(C(=O)c2cc(C)n[nH]2)C3C)c1 (stereo not given),58.9%
12,O=C(NCc1noc(C2CCCO2)n1)c1cn2ccsc2n1 (stereo not given),25.9%
13,CCCn1ncc(C2CC(=O)NCc3nc4sc(C)cn4c32)c1C (stereo not given),44.7%
14,CN1CCOC(C(=O)Nc2nc(-c3ccc4c(c3)CCC4)n[nH]2)C1 (stereo not given),32.4%
15,COc1ccc(C(C(=O)O)N(C)Cc2ccon2)cc1Cl (stereo not given),-23.5%
16,Cn1cc(NCCOc2ccc(F)cc2)cn1,8.09%
17,c1ccc(CN2C[C@@H]3CC[C@H]2CN(Cc2nnc(C4CC4)o2)C3)cc1,45.4%
18,Cc1cc(C(=O)N2CCOC(c3ccc(Cl)c(Cl)c3)C2)[nH]n1 (stereo not given),81%
19,Cc1ccc(C2CCCCCN2Cc2cn(C)nc2C)s1 (stereo not given),27.6%
20,Cc1ccnn1CC(=O)Nc1cc(-c2ccncc2)[nH]n1,63.4%
21,CCOC(=O)[C@@H]1[C@@H](O)C(=O)N(C)C12CCN(C(=O)c1ccco1)CC2,-3.5%
22,O=C(Nc1cc(CSCCO)ccn1)c1ccc(Cl)o1,38.3%
23,Cc1ccc2c(c1)CN(C(=O)c1ccccc1F)C(CN(C)C)CO2 (stereo not given),23.9%
24,CN(C)C(=O)CN1CCC2(COCc3cnc(N4CCOCC4)nc32)C1 (stereo not given),19.4%
25,CSc1ccc(C(C(=O)O)N2CCC(CO)CC2)cc1 (stereo not given),53.9%
26,CC(=O)N1CCCC1c1nccc(C)n1 (stereo not given),21.6%
27,Cc1noc([C@@H]2C[C@H]3OCC[C@H]3N(S(=O)(=O)N(C)C)C2)n1,-13%

row,Compound,INHIBITION
1,CC(CNC(=O)c1cccc(-n2cccn2)c1)Cn1ccnc1 (stereo not given),-13.6%
2,O=C(O)c1nnn(-c2cccc(C(F)(F)F)c2)c1-c1ccncc1,65.6%
3,CN(CCSc1ccccc1)C(=O)C(c1cccnc1)N1CCOCC1 (stereo not given),19.4%
4,CC(C)(C)n1ncc2c1CCCC2NCc1ccc2c(c1)CCO2 (stereo not given),61%
5,Cc1ccccc1SC1CCN(C(=O)CCCS(N)(=O)=O)CC1,53.7%
6,O=C(NCCn1nc(C2CCNC2)c2cccnc21)C1CCC1 (stereo not given),13.5%
7,CCNC(=O)C1CCN(c2cc(CC)nc3ccnn23)C1 (stereo not given),52.2%
8,Cn1cnnc1SCc1cc2c(cc1Br)OCO2,49%
9,CN(CCc1ccccc1)Cc1cc(C(=O)N2CCN(C)C(=O)C2)no1,-13.2%
10,Cc1cn2c(n1)CCC(NC(=O)CCC(F)(F)F)C2 (stereo not given),54.9%
11,CCc1cc(C(=O)N2CCCC2c2nc(C)c(F)c(O)n2)on1 (stereo not given),53%
12,O=C(c1ccco1)N1CCc2ncc(CN3CCOCC3)n2CC1,5.44%
13,COCC(=O)N1CCC2(CC1)CC(COC)N(c1ncccn1)C2 (stereo not given),-6.23%
14,CN(Cc1ccncc1)C1CC2(CCN(C(=O)c3ccnnc3)CC2)C1,-5.63%
15,Cc1cc(C(=O)N2CCC[C@]3(C[C@H](OCC4CC4)CO3)C2)no1,17.1%
16,CCOCC1CN(C(=O)c2ccnnc2)Cc2cnn(C)c21 (stereo not given),-2.35%
17,O=C(NCCn1cccc1)C1CCCOC1 (stereo not given),39.8%
18,Cc1nc(CN2CCCN(c3nccs3)CC2)no1,-63.3%
19,c1cc(CNc2ccc(-c3nc(C4CC4)no3)cn2)no1,1.98%
20,COc1ccc(NC(=O)CCn2nc(-c3cccs3)oc2=O)cc1OC,-22.9%
21,O=C(NC[C@H]1CCCO1)c1ccc(S(=O)(=O)N2C[C@H]3C[C@@H]2CN3)cc1,30.7%
22,CC(=O)N1CCC(Cc2cccc(-c3c(C)noc3C)n2)C1 (stereo not given),8.53%
23,Cc1ccccc1N1CCCN(C(=O)CCCn2ccnc2C)CC1,75.4%
24,COc1cc(S(=O)(=O)N2CCc3ccc(Cl)cc32)cc(C(=O)O)c1OC,-11.4%
25,c1nc(CNC2CCOCC2)c2n1CCCN(CC1CC1)C2,45.1%
26,CC(=O)c1ccc(NC(=O)N(CCN(C)C)Cc2ccc(C)s2)cc1,26.6%
27,COc1cccc(C(=O)NS(=O)(=O)c2cccc(C#N)c2)c1,38.8%

row,Compound,INHIBITION
1,COc1c(C)cnc(CN2CCCCC2CCN2CCOCC2)c1C (stereo not given),56.1%
2,COCCN1CCC(c2nc3ccc(-c4ccccc4)cn3n2)CC1,-18.4%
3,O=c1cc(-c2ccc(F)cc2)nc2n1CCCCC2,7.25%
4,CCS(=O)(=O)NC(CCSC)C(=O)Nc1ccc(C)cc1C (stereo not given),31.2%
5,COC(=O)c1ccc(NS(=O)(=O)c2cnc(NC(C)=O)s2)cc1,1.86%
6,CO[C@H]1CN(Cc2nc3ccccc3n2C)C[C@@]12CCCO2,25.64%
7,CN(C)[C@H]1CCCCN(C(=O)c2cccc(-c3cccc(F)c3)c2)C1,60.4%
8,Cc1nn(C)cc1CN1CCCC(n2c(=O)oc3ccc(Cl)cc32)C1 (stereo not given),36%
9,COCc1nc(CNc2cccc(-c3csc(C)n3)c2)cs1,18.9%
10,Cc1nc(CN2CCN(C(=O)c3scnc3C)CC2)cs1,-17.1%
11,Cc1cnn(CC2CN(Cc3cccc(C(N)=O)c3)CCO2)c1 (stereo not given),16.9%
12,CNC(=O)N1CCC2(CC1)CN(C(C)C)Cc1cc(F)ccc12,42.3%
13,CC(C)N1CCC(c2n[nH]cc2-c2ccnc(N)c2)C1 (stereo not given),26.5%
14,CN(CCn1ccnc1-c1ccccn1)S(C)(=O)=O,-36%
15,CC(C)(C)c1n[nH]c(C2CN(C(=O)C3=COCCC3)CCO2)n1 (stereo not given),40.2%
16,COc1cc(C)sc1C(=O)N1CC(c2cccnc2)C1,56.8%
17,Cc1cc(C)cc(NC(=O)N(CCC#N)CCCN(C)C)c1,52.6%
18,COc1ncc(C2(O)CCN(Cc3cccs3)CC2)c(OC)n1,8.48%
19,C=c1ncsc1=C1NN=C(C2CCCN2C(=O)CCn2ccc(C)n2)O1 (stereo not given),21.95%
20,CN(Cc1ccncc1)C(=O)NCc1cn(-c2ccccc2)nn1,56.3%
21,COC(=O)N1CCCC(C(=O)NCCc2c[nH]c3cc(C)ccc23)C1 (stereo not given),47.9%
22,CCC(C(=O)NC(C)(C)C)n1ccc2ncccc2c1=O (stereo not given),20.9%
23,Cc1oncc1C(=O)NCC1(O)CCc2ccccc2C1 (stereo not given),67.1%
24,CC(C)c1nc(CNCC2CCCN2c2cccnn2)cs1 (stereo not given),-16.8%
25,Fc1ccc(OCC2CCCO2)c(NCc2noc(C3CC3)n2)c1 (stereo not given),35.5%
26,CN(Cc1ccc(Cl)s1)C(=O)COc1cccc(C(N)=O)c1,-19%
27,COc1cccc(C(=O)N2C[C@@H]3CC[C@H]2CN(Cc2cscn2)C3)c1,7.3%

row,Compound,INHIBITION
1,OCC1(CC2CCCCO2)CCN(c2cnc3ccccc3n2)CC1 (stereo not given),83.9%
2,Cc1ccc(C)c(NS(=O)(=O)c2cc3c(c(C(=O)O)c2)OCCO3)c1,38.8%
3,CCOCc1nc2c(c(NC(CC)c3ccnn3C)n1)CCNCC2 (stereo not given),40.6%
4,CCNC(=O)O[C@H]1COCCN(c2nc3ccccc3s2)C1,-3.58%
5,COCC(=O)N1CCC2(CC1)COc1ccccc1S(=O)(=O)N(C)C2,66.8%
6,O=C(Cc1ccccc1O)NC1CCCN(c2ccccc2F)C1=O (stereo not given),26.4%
7,CC(=O)N1CCC(c2ccnc(Nc3cncnc3)n2)C1 (stereo not given),42.6%
8,O=C1CCC(C(=O)N2CCOC(Cc3ccc(F)cc3)C2)=NN1 (stereo not given),-11.6%
9,O=C1NC2(CCN(Cc3cccnc3)CC2)CC1c1ccncc1 (stereo not given),49.5%
10,Cc1ccc(S(=O)(=O)N2CC[C@@H]3C[C@H](NC(=O)c4ccncc4)[C@@H]32)cc1,20.4%
11,Cc1cc(C)n(CC2CCCCN2C(=O)c2ccc3[nH]nnc3c2)n1 (stereo not given),20.9%
12,Cc1n[nH]cc1CNc1ccc2c(c1)N(C(=O)OC(C)(C)C)CCC2,31.8%
13,CCCc1nnc(N2CC[C@@](O)(C3CCOCC3)[C@H](C)C2)s1,60.3%
14,Cc1ccc(NC2CCN(C(=O)c3cc4c(s3)CCC4)CC2)nn1,-11.4%
15,Cc1cnn(CCNCC(O)COc2cccc(C(F)(F)F)c2)c1 (stereo not given),37.4%
16,CC(C)N1CCC(Cc2cncc(-c3cc(F)ccc3C(=O)O)n2)C1 (stereo not given),35.2%
17,O=C(NCc1nnc2n1CCCCC2)N(CC1CCOC1)C1CC1 (stereo not given),55%
18,Cc1cnn(CCNCc2ccc(C#N)cc2)c1,6.8%
19,Cc1nc(CN(C)C2CCN(CCCOc3ccc(F)cc3)C2)no1 (stereo not given),-0.219%
20,COc1cccc(N2C(=O)CC3(CCCNC3)C2=O)c1 (stereo not given),-33.1%
21,CN1CCC(CN(C)C(=O)c2cc(C3CCCN3C)ccn2)CC1 (stereo not given),-12.9%
22,COCCN1CC(Nc2nc(C3CCCC3)nc3c2cnn3C)CC1=O (stereo not given),25.1%
23,CCOC(=O)c1cnn(C2CCN(C(=O)CC3CCCC3)CC2)c1N,26.1%
24,O=C(c1cccc2c1OCCO2)N1CCCC1c1noc(C2CC2)n1 (stereo not given),2.3%
